Data taken from ChEMBL document CHEMBL4513216, “Probing the Open Global Health Chemical Diversity Library for Multistage-Active Starting Points for Next-Generation Antimalarials” (ACS Infect Dis, 2020).
Among all 69,000 compounds or so, about 8,600 (12%) showed an effect of 50% or more. The full list was thinned out, with strong results kept by preference.

Tested on: Plasmodium berghei
Assay: Screen against P. berghei liver stage (PbLuc), transformed with Luciferase, at 10uM
Type: functional, HepG2
Settings: tested at 10 uM

| Compound | INHIBITION [%] |
| --- | --- |
| COCCN1C(=O)CC[C@@H]2[C@H]1CCN2Cc1cccc(C#N)c1 | 27.6 |
| CC(C)(C)n1nnnc1CN(Cc1ccccc1)Cc1ccc(Cl)cc1 | 81.4 |
| COCC(=O)N1CCC(c2nc3ccc(-c4ccncc4)cn3n2)CC1 | 53.4 |
| CC(C)c1nnc2n1CCN(C(=O)c1ccnc(N(C)C)c1)C2 | 42 |
| O=C(CNc1ccc(OC2CCOC2)cc1)NCc1ccc(F)cc1 (stereo not drawn) | -68.6 |
| O=C1CCC2(CCC(NC3CCOC3)CC2)N1Cc1ccccc1 (stereo not drawn) | -17.1 |
| CN(Cc1cccnc1)C[C@@H]1OC[C@H]2CN(Cc3ccco3)CC[C@H]21 | 8.03 |
| Cc1cc(C(F)(F)F)nc(CNC(=O)CCn2cccn2)n1 | 58.1 |
| CCc1[nH]c2c(CNc3nccc(N)n3)cc(C)cc2c1C | 37.4 |
| O=C1CC(NS(=O)(=O)c2ccc(Cl)cc2)CN1 (stereo not drawn) | 45.5 |
| CCOC(=O)[C@H]1[C@@H](O)C(=O)N(C)C12CCN(C(=O)c1ccccc1)CC2 | 58.5 |
| Cc1ccc(CN2CCc3c(CN4CCCC4)n[nH]c3C2)s1 | 26.5 |
| COc1ccc(CN2CCC(C(N)=O)C2)c(Br)c1OC (stereo not drawn) | -0.87 |
| CCOCCN1CCN(CCC(=O)N2CCCCC2)CC1 | 64.1 |
| CC1CCCN(CC(=O)N2CCC(c3ncc4c(n3)CCNC4)CC2)C1 (stereo not drawn) | 25 |
| c1ccn2c(SCC3CN=C(N4CCOCC4)S3)ncc2c1 (stereo not drawn) | 0.705 |
| Cc1ccc(-c2cc(CNC(=O)N3CCCN(C)CC3)on2)cc1 | 35.9 |
| c1cncc(CN2CCCC3(COCCN(c4cncnc4)C3)C2)c1 (stereo not drawn) | 3.11 |
| CCn1ccnc1CN1CCCN(C(=O)c2ccsc2)CC1 | 16.165 |
| CC(=O)N(Cc1ncc(C)o1)C1CCN(Cc2ccccc2C#N)C1 (stereo not drawn) | 9.64 |
| CC(C)N1CCC(C(=O)N2CCN(c3cccc(C(=O)O)c3)CC2)CC1 | 43.9 |
| CCc1cc(NC(=O)C2CCCN(C(=O)c3ccncc3)C2)[nH]n1 (stereo not drawn) | 8.86 |
| CC(C)(C)n1nnnc1CN(CCc1ccccc1)Cc1ccccc1 | 65.7 |

| Compound | INHIBITION [%] |
| --- | --- |
| O=C(NCCN1CCOCC1)c1ccc(-n2ccc3ccccc32)s1 | 63.2 |
| COCCn1c2c(ccc1=O)CCN(Cc1ccoc1)CC2 | 25.1 |
| CN(C)C(=O)c1n[nH]c2c1CN(Cc1ccccn1)CC2 | -27 |
| Cc1nc(-c2ccc(S(=O)(=O)N3CCSC3)cc2)co1 | 39.6 |
| CCn1nc(CNC(=O)C2CC(=O)N(C3CCCC3)C2)c2ccccc21 (stereo not drawn) | 30.1 |
| O=C(CC1CC1)NCc1cn2c(n1)CN(CC1CC1)CC2 | 9.67 |
| Cc1nc2c(c(NCCCN3CCOCC3)n1)CCN(C)C2 | 59.7 |
| COc1cccc(F)c1CN1CCC(c2nccc(C)n2)C1 (stereo not drawn) | 1.35 |
| Cn1nnc2cc(C(=O)NS(=O)(=O)c3ccc(F)cc3)ccc21 | 17.1 |
| Cc1cnn(C2CCCN(C(=O)c3ccc(N4CCCC4)nc3)C2)c1 (stereo not drawn) | 19.6 |
| Cc1occc1C(=O)NCC1OCCc2cn(C)nc21 (stereo not drawn) | -14.2 |
| CC(C)(CO)Nc1c(NCc2ccncc2)c(=O)c1=O | 32.8 |
| CC(C)NC(=O)N1CCC2(COCc3cnc(-c4cccnc4)nc32)C1 (stereo not drawn) | 38.1 |
| CC(C)NC1CCc2c(ccc(=O)n2CCN2CCOCC2)C1 (stereo not drawn) | 73.2 |
| Cc1cnc(N2CCN3C[C@H](OCc4ccccn4)C[C@H]3C2)nc1 | 42.3 |
| COCCN1CCC(CN(Cc2ccncc2)C2CCC2)CC1 | 43.7 |
| c1ccc(Sc2ccc3c(c2)OCO3)c(CNC2=NCCN2)c1 | 87.1 |
| CNS(=O)(=O)c1ccc(CNC(=O)Nc2cn[nH]c2)cc1 | 50.3 |
| COc1cccc(OC2CN(C(=O)c3ccnc(OC)c3)C2)c1 | 49.9 |
| CN(C)[C@H]1CN(C(=O)c2ccc3sc4c(c3c2)CCNC4=O)C[C@@H]1O | -26 |
| N#Cc1ccc(C(=O)N2CC[C@H]3[C@H]2CCN3CC2CCOCC2)cc1 | -13.4 |
| CN(C)C(=O)CCS(=O)(=O)Cc1cc(Cl)c2c(c1)OCCO2 | 54.4 |
| O=C1CCN(C(=O)NCc2cccc(Oc3ccccc3)c2)CCN1 | 3.63 |

| Compound | INHIBITION [%] |
| --- | --- |
| COCCS(=O)(=O)Cc1csc(NC(C)=O)n1 | 21.8 |
| CN(C)c1cc(CNC(=O)c2ccccc2S(C)(=O)=O)ccn1 | -19.4 |
| Cc1nnc2n1CCN(c1nn3cc(C(C)(C)C)nc3s1)C2 | -1.15 |
| Cn1ccnc1C(=O)N1CCC2(CC1)CC(Oc1cccnc1)CO2 (stereo not drawn) | 32.4 |
| Cc1nc(N[C@H]2COC[C@@H]2N2CCCCC2)c2c(C)nn(C)c2n1 | 24.8 |
| CC(C)NC1CCc2c(ccc(=O)n2CCN(C)C)C1 (stereo not drawn) | -33 |
| Cc1ccc(NC2CCN(C(=O)c3cc(C)no3)CC2)nn1 | -25.85 |
| CCN(CC)CCC(=O)N1CCc2c(nc(N(C)C)nc2N(C)C)C1 | 30.1 |
| CCN(Cc1ccccc1Cl)Cn1nc(C)c2c(C)onc2c1=O | 40.2 |
| c1ccc(CN2CCC3(CC2)CCN(Cc2cccs2)C3)nc1 | -4.27 |
| CCN(Cc1nccn1C)C1CCN(c2ccccc2)C1=O (stereo not drawn) | 42.6 |
| Cc1cc(NC(=O)COC(=O)c2ccc(F)cc2Br)n(C)n1 | 34.1 |
| c1cc(-c2cnc(NC3CC3)nc2[C@@H]2CCCO2)ccn1 | 5.34 |
| CCCN1CCN(C(=O)Cn2nc(C(F)(F)F)c(Br)c2C2CC2)CC1 | 64.7 |
| Cc1ncccc1NC(=O)[C@@H]1C[C@@H]2CCN(Cc3cccs3)C[C@H]2O1 | 8.93 |
| NCc1n[nH]c(-c2ccc(Br)cc2)n1 | -34.4 |
| Cc1ncc(-c2ccnc(NCCO)n2)c(C2CCCCC2)n1 | 79.7 |
| CCCOC(=O)N1CCc2cccc(S(=O)(=O)N3CCOCC3)c2C1 | 20.3 |
| CC(C)COc1ccccc1C(N)CC(C)C (stereo not drawn) | 30.9 |
| COc1ccc(OCCN2CCC(N3CCNC3=O)CC2)cc1 | 87.25 |
| COCC(=O)N1C[C@H](N(C)Cc2cncnc2)[C@H]2OCCC[C@H]21 | 64.7 |
| COc1ccnc(N2C[C@H]3CC[C@@H](C2)N(CC2CCC2)C3=O)n1 | 32.1 |
| O=C(O)c1ccccc1-n1cc(CN2CCC(c3cc[nH]n3)C2)cn1 (stereo not drawn) | 22.17 |

| Compound | INHIBITION [%] |
| --- | --- |
| O=C(Cc1ccccn1)N1CCN(CC2CC2)c2ncccc2C1 | 24.5 |
| CS(=O)(=O)N1CCOCC2(CCN(C(=O)c3ccncc3)CC2)C1 | 19.5 |
| CCc1ncc(C(=O)N(CCOC)Cc2nccs2)cn1 | 50.5 |
| COCCN1CCCC1c1cccc2c1OCCO2 (stereo not drawn) | 59.4 |
| CNC(=O)c1cccc(CNC(C)c2cc(Cl)ccc2OC)c1 (stereo not drawn) | 18.9 |
| O=C(CCc1ccccn1)NC1CCCN(C2Cc3ccccc3C2)C1 (stereo not drawn) | 51.1 |
| Cc1cc(C(=O)NCC(c2ccccc2Cl)N2CCOCC2)on1 (stereo not drawn) | 1.7 |
| CCn1cc(-c2cc(C(F)F)n3nc(CCC(=O)O)nc3n2)cn1 | 33.7 |
| Cc1noc(C)c1C(=O)N(C)C(C)c1ccc(S(C)(=O)=O)cc1 (stereo not drawn) | 10.7 |
| CCOCCCNC(=O)C1(C)CCC(=O)N1c1cc(OC)ccc1OC (stereo not drawn) | 28.3 |
| CCC(CO)N(Cc1cccnc1)C(=O)c1ccc(C)[nH]c1=O (stereo not drawn) | 35.1 |
| O=C(NC1CCC1)[C@H]1C[C@H]2CN(C(=O)Nc3ccc(F)cc3)C[C@@H]1O2 | 1.9 |
| O=C1CN(c2ccc(CNc3cncc(-n4cccn4)n3)cc2)CCN1 | 40.5 |
| Cc1cc(C(=O)N2C[C@@H]3OCCN(CCN4CCCC4)[C@@H]3C2)c(C)o1 | 32.2 |
| CCn1ncc2c1CN(CCc1cccc(Cl)c1)CC2COC (stereo not drawn) | 59.3 |
| O=C(NCCc1csc(-c2ncccn2)n1)c1cnn2c1CCCC2 | -52.5 |
| CN(C)c1cc(C2CCCN(S(=O)(=O)C3CCCC3)C2)ccn1 (stereo not drawn) | 54.4 |
| CNC(=O)NC(=O)C(NCc1ccccc1)c1ccccc1 (stereo not drawn) | 24.8 |
| Cc1ccc(C(=O)N2CCC3(CC2)CC(N2CCCC2)C3)cc1 | 39.9 |
| CC(C)NC(=O)N1CCC2(CC(=O)N(c3ccccc3)C2)C1 (stereo not drawn) | 28.4 |
| COc1ccccc1CN1C[C@@H](F)[C@@H](OCc2nc3ccccc3[nH]2)C1 | 45.2 |
| CCNC(=O)COc1ccccc1N1CCCC(C)C1 (stereo not drawn) | 36.2 |
| Cn1cnc2c1C(COCc1ccccc1)N(Cc1cccnc1)CC2 (stereo not drawn) | 8.85 |

| Compound | INHIBITION [%] |
| --- | --- |
| Cc1ccc(CNCC2CNc3cc(C)nn3C2)cn1 (stereo not drawn) | 33.35 |
| O=C(c1cccnc1)N1CCN2C[C@H](Oc3cncnc3)C[C@H]2C1 | 55.5 |
| Cc1ccc(N2CCCN(C(=O)CC3CCCO3)CC2)nn1 (stereo not drawn) | 35.3 |
| Cc1nc(CCNC(=O)NCC(c2ccco2)N(C)C)cs1 (stereo not drawn) | 55.6 |
| Cc1nc(CNC(=O)NCC(O)c2ccc(F)cc2)cs1 (stereo not drawn) | 33.8 |
| CC(=O)Nc1ccc(CN(C)Cc2snnc2C)cc1 | 34.6 |
| Cc1ccc(C(C)N(C)C(=O)c2ccc(=O)n(C)c2)s1 (stereo not drawn) | 37.4 |
| Cn1cc(CN2CCOC[C@H]2c2nc(C(C)(C)C)co2)c2ccccc21 | 10 |
| CC(=O)c1cc2ncc(C(=O)NC3CCCCC3)cc2[nH]1 | -25.1 |
| CN(C)CC(=O)N1CCC2(CCc3ccc(-c4ccncc4)cc32)CC1 | 21.6 |
| Cc1nn(C)c(C)c1CN(Cc1cccn1-c1ncccn1)C(C)C | -30.5 |
| CCS(=O)(=O)NC[C@]12COC[C@H]1CN(Cc1sccc1C)C2 | 28.7 |
| Cc1cc(CNC(=O)c2cc(NC(=O)C(C)C)ccc2Cl)no1 | 68.3 |
| Cc1cccc(N2CCN(C(=O)CNCCn3cccn3)CC2)c1 | -76.5 |
| CCOc1ccc(N2CCCN=C2NC(=O)c2ccc(OC)cc2)cc1 | -8.07 |
| Cc1cccc(C(=O)N2CCC(C(=O)c3cc(F)ccc3F)CC2)n1 | 11.6 |
| Cc1nc(CN2CC3(CCN(c4nccs4)C3)CC2=O)cs1 (stereo not drawn) | -3.52 |
| NCc1cnn(-c2ccccc2C(=O)NCCc2ccncc2)c1 | 8.72 |
| O=C1OCC(CO)N1Cc1cccc(Cl)c1F (stereo not drawn) | 28.7 |
| Cc1cc(Cl)ccc1-n1ncc(C(=O)NCC2COC(C)(C)O2)c1N (stereo not drawn) | -15.2 |
| CCN(C)S(=O)(=O)NCC(C)(O)c1ccsc1 (stereo not drawn) | 31.7 |
